Screens (PubChem)
CYP2C9 inhib = blockers of cytochrome P450 2C9 activity – biochemical, luminescence, ADME assay, primary screen; AID 777, 2007; CYP2C9 Supersomes, luciferin-H conversion; inhibition, % at 5 µM; P11712; 96,000 compounds, 20% hits;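 active = blocking of liver enzyme CYP2C9 beyond about 50% at 5 µM, limit read from the data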
Target sequence (P11712 whole entry, looked up): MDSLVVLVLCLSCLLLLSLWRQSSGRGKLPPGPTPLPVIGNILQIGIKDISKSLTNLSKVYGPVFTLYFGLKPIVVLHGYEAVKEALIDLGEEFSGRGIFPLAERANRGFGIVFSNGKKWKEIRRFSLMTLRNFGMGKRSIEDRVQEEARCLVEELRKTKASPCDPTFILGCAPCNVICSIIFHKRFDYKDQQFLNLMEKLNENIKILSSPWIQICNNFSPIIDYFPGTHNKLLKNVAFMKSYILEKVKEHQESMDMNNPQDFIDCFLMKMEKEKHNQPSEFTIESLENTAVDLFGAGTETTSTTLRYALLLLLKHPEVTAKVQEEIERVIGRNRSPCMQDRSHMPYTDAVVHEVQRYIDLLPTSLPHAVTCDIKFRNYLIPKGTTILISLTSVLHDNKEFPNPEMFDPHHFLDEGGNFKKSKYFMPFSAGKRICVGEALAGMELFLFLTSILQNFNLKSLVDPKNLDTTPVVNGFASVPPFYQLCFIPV
CYP2C19 inh = blockers of cytochrome P450 2C19 activity – biochemical, luminescence, ADME assay, primary screen; P33261; CYP2C19 Supersomes, luciferin-H EGE luminescence, 30 min; inhibition, % at 5 µM; 96,000 compounds, 21% hits; AID 778, 2007;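 active = CYP2C19 inhibition above a set limit at 5 µM in the primary screen, cut at about 50% in these data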;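 also: plate controls were negative control wells for no effect and 2.5 mM tranylcypromine positive control for full effect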
CYP2C9 activ = human CYP2C9 activators, primary screen, biochemical, luminescence | 96,000 compounds, 1.4% hits | activation factor at 5 µM | recombinant CYP2C9, luciferin-H conversion; stronger effect = higher value; factor 1 = untreated enzyme, 0 = blocked;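 active = activation factor of 2 or more for CYP2C9 at a 5 µM dose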;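 also: 0 = sulfaphenazole-blocked wells and 1 = vehicle-only wells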
CYP2C19 activ = human CYP2C19 activators, primary screen, biochemical, luminescence. recombinant CYP2C19, luciferin-H EGE luminescence; stronger effect = higher value; 0 = fully inhibited enzyme, 1 = untreated enzyme. Cytochrome P450 2C19 (Homo sapiens), P33261. 96,000 tested, under 10 active. activation factor at 5 µM;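 active = activation factor of at least 2 at 5 µM in the primary screen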;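 also: 0 = wells with 2.5 mM tranylcypromine and 1 = vehicle-only wells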
PLK1 PBD inh = Plk1 polo box domain binding inhibitors, primary screen, biochemical, fluorescence polarization. inhibition, %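 (tested at about 20 µM)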. 97,000 compounds, 0.13% hits. Plk1 PBD phosphopeptide binding; in the data active = inhibition above about 34%, passing the limit was not always enough
PLK1 kinase inh = human PLK1 kinase inhibitors, primary screen, biochemical, TR-FRET; inhibition, % at 10 µM; AID 619, 2007; 97,000 compounds, 0.53% hits; Serine/threonine-protein kinase PLK1 (Homo sapiens), P53350; recombinant PLK1 kinase, TR-FRET peptide phosphorylation;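 active = inhibition of 50% or more in the single-concentration screen; inactive = inhibition below 50%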;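 also: 0% = DMSO max control and 100% = H-89 dihydrochloride min control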
* marks the source's active call; other numbers are inactive results; nt = no result shown. Compounds with a hit are over-represented: about 28% of the library has one in this group of screens.

SMILES	CYP2C9 inhib	CYP2C19 inh	CYP2C9 activ	CYP2C19 activ	PLK1 PBD inh	PLK1 kinase inh
CCN(CC)S(=O)(=O)c1ccc(Oc2ccc(S(=O)(=O)N(CC)CC)cc2)cc1	87*	67*	0.1	0.3	-7	-3
COC(=O)CSC1=C(C#N)C(c2ccc(Cl)cc2)C(C(=O)OC)C(=O)N1 (stereo not drawn)	44	61*	0.6	0.4	21	2
CC(C)N(Cc1nnc(-c2ccccc2Cl)o1)C(=O)c1cccc(C#N)c1	22	38	0.8	0.6	2	-1
CN(C)c1ccc(NC(=O)c2ccc3nsnc3c2)cc1	-15	14	1.1	0.9	9	-5
COc1cc2c(cc1OC)C(c1cc3ccccc3oc1=O)=NC(C)(C)C2	nt	nt	nt	nt	-4	-1
O=C(Cn1nnc(-c2ccccc2)n1)NCc1ccco1	-12	61*	1.1	0.4	-2	-13
CCCC(=O)Nc1ccccc1NC(=O)c1cc(OC)c(OC)c(OC)c1	71*	1	0.3	1	10	-7
O=[n+]1c2c(n([O-])c3cc(F)c(F)cc31)CCCC2	-16	-22	1.2	1.2	-15	2
COC(=O)CSC1=C(C#N)C(c2ccc(C(C)C)cc2)CC(=O)N1 (stereo not drawn)	46	-7	0.5	1.1	-31	-1
N#CC(c1ccccn1)(c1ncc(C(F)(F)F)cc1Cl)N1CCOCC1 (stereo not drawn)	17	10	0.8	0.9	-29	-10
CC(C)NC(=O)CSCc1ccccc1Cl	17	66*	0.8	0.3	-9	-8
CCOC(=O)C1C(=O)CC(C)(O)C(C(=O)OCC)C1/C=C/c1ccccc1 (stereo not drawn)	8	14	0.9	0.9	-18	6
CCOC(=O)N1CCN(S(=O)(=O)c2ccc(C(=O)Nc3nc4ccccc4s3)cc2)CC1	45	2	0.6	1	-6	-36
COC(=O)c1cc2sccc2n1CC(=O)Nc1ccc(OC)c(OC)c1OC	88*	91*	0.1	0.1	1	-13
Cc1nn(Cc2c(Cl)cccc2Cl)c(C)c1NC(=O)/C=C/c1cnn(C)c1C	19	3	0.8	1	25	-10
COc1ccccc1NC(=O)NCc1ccc2c(c1)OCO2	-6	54*	1.1	0.5	-9	-6
CC(C)CC(=O)O/N=C1\C(=O)N(Cc2ccc(Cl)cc2)c2ccc([N+](=O)[O-])cc21	58*	65*	0.4	0.4	3	-8
c1ccc(OCCSc2nnnn2C2CCCCC2)cc1	82*	68*	0.2	0.3	16	-15
COc1cccc(OCCNc2cc(N3CCCCC3)ccc2[N+](=O)[O-])c1	70*	26	0.3	0.7	4	-8
CC1(C)C2CCC1(CS(=O)(=O)N1CCOCC1)C(=O)C2 (stereo not drawn)	-36	0	1.4	1	-6	2
Cc1ccc(CNc2ncc(-c3ccc4c(c3)OCO4)n2C)cc1	74*	69*	0.3	0.3	-9	20
O=C(Nc1cc(N2CCOCC2)ncn1)Nc1cccc2ccccc12	-102	13	2*	0.9	-25	-6
CCn1c(COc2ccccc2C)nnc1SCC(=O)NC1CCCC1	-5	27	1	0.7	-24	-8
Cc1nc(CNS(=O)(=O)c2ccc3c(c2)CCCC3)cs1	-135	39	2.4*	0.6	nt	nt
CC(C)OCCCNC(=O)c1c(N)n(/N=C/c2cccs2)c2nc3ccccc3nc12	46	21	0.5	0.8	8	-18
SMILES	CYP2C9 inhib	CYP2C19 inh	CYP2C9 activ	CYP2C19 activ	PLK1 PBD inh	PLK1 kinase inh
CN1CCN(S(=O)(=O)c2cccc([N+](=O)[O-])c2)CC1	nt	nt	nt	nt	17	-18
O=C(CCn1nnc(-c2cccs2)n1)NC1CCCCC1	-32	76*	1.3	0.2	7	-6
Cc1ccc(S(=O)(=O)N2CCOCC2)cc1NC(=O)COC(=O)CSc1ccc(Br)cc1C	-35	41	1.3	0.6	8	-10
COc1cc(-c2cc(C(=O)N3CCN(c4ccccn4)CC3)c3ccccc3n2)cc(OC)c1OC	nt	nt	nt	nt	-1	-6
O=C1c2ccccc2C(=O)N1CCCc1nc2ccccc2c(=O)n1Cc1ccco1	14	7	0.9	0.9	-6	-9
COC(=O)c1ccccc1NC(=O)CSc1nc(-c2ccco2)cc(C(F)(F)F)n1	5	2	1	1	nt	nt
CCOC(=O)C(C)C1(O)c2ccccc2-c2ncccc21 (stereo not drawn)	-3	26	1	0.7	26	-9
Cc1ccc(C)c(N(C(=O)Cn2nnc(-c3cccs3)n2)C(C(=O)NC2CCCC2)c2ccncc2)c1 (stereo not drawn)	2	3	1	1	-12	-7
Cc1cc(C)n(-c2nc(-n3nc(C)cc3C)c3c4c(sc3n2)COC(C)(C)C4)n1	38	72*	0.6	0.3	8	1
C=CCN=C(NC#N)SCC(=O)NCc1ccccc1	17	51*	0.8	0.5	1	-3
COc1ccc(OC)c(NC(=O)COC(=O)c2ccc(S(=O)(=O)N3CCOCC3)cc2)c1	6	8	0.9	0.9	nt	nt
COc1ccc(OC)c(NC(=O)C2CCN(c3cc(-c4ccccc4)nc4ncnn34)CC2)c1	32	52*	0.7	0.5	1	-17
O=C(CSc1nnc(Cc2cccs2)n1-c1ccccc1)NC1CCCCC1	72*	55*	0.3	0.5	-10	-15
Cc1ccc(C)c(NC(=S)N(CCc2nc3cc(C)c(C)cc3[nH]2)Cc2cccnc2)c1	74*	38	0.3	0.6	-21	-4
Cc1cccc(C(C#N)c2nc3ccccc3nc2C(F)(F)F)c1 (stereo not drawn)	nt	nt	nt	nt	12	-13
Cc1nc(-c2ccccn2)sc1C(=O)Nc1ccc(Cl)c(Cl)c1	41	10	0.6	0.9	-15	-78
CCN(CC)S(=O)(=O)c1ccc2oc(C(=O)NCc3ccc(F)cc3)c(C)c2c1	59*	58*	0.4	0.4	nt	nt
CCOc1ccccc1N1CCN(C(=O)c2ccccc2)CC1	-6	23	1.1	0.8	-1	-8
CC1CCCN(C(=O)CCCn2c(=S)[nH]c3ccccc3c2=O)C1 (stereo not drawn)	51*	53*	0.5	0.5	8	-11
